What all share (assay): glycan array binding signal (z-score within array); higher = stronger binding
Common to all, as to conditions: glycan notation: IUPAC condensed, linker removed

One assay has as its target Fuc(a1-2)Gal. Summed up: (§1)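 Glycan array data were curated from 3228 arrays in the Consortium for Functional Glycomics database and kept only where the protein sequence was available. Glycan names were converted to IUPAC-condensed notation, and columns mapping to the same glycan were averaged. The binding signal is a within-array Z-score, averaged across arrays of the same protein sequence at different concentrations or buffers and across linkers. Negative Z-scores can be read as non-binding.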

The next assay has as its target Fuc(a1-2)Gal(b1-3)GlcNAc. The method, boiled down: as §1
Assay [1] addresses Fuc(a1-2)Gal(b1-3)GlcNAc(b1-2)Man(a1-3)[Fuc(a1-2)Gal(b1-3)GlcNAc(b1-2)Man(a1-6)]Man(b1-4)GlcNAc(b1-4)GlcNAc. Summed up:
as §1

For assay [2], the target named is Fuc(a1-2)Gal(b1-3)GlcNAc(b1-2)Man(a1-3)[Fuc(a1-2)Gal(b1-3)GlcNAc(b1-2)Man(a1-6)]Man(b1-4)GlcNAc(b1-4)[Fuc(a1-6)]GlcNAc. Summed up: as §1
The target in assay [3] is Fuc(a1-2)Gal(b1-3)GlcNAc(b1-3)GalNAc. The method, boiled down: as §1
The target of assay [4] is Fuc(a1-2)Gal(b1-3)[Fuc(a1-4)]GlcNAc(b1-2)Man(a1-3)[Fuc(a1-2)Gal(b1-3)[Fuc(a1-4)]GlcNAc(b1-2)Man(a1-6)]Man(b1-4)GlcNAc(b1-4)[Fuc(a1-6)]GlcNAc(b1-4)[Fuc(a1-6)]GlcNAc. The method, boiled down:
as §1

The next assay addresses Fuc(a1-2)Gal(b1-4)GlcNAc. Summed up: as §1
Assay [5] concerns the target Fuc(a1-2)Gal(b1-4)[Fuc(a1-3)]GlcNAc(b1-2)Man(a1-3)[Fuc(a1-2)Gal(b1-4)[Fuc(a1-3)]GlcNAc(b1-2)Man(a1-6)]Man(b1-4)GlcNAc(b1-4)[Fuc(a1-6)]GlcNAc. Summed up:
as §1

The target in a further assay is Fuc(a1-2)Gal6S(b1-4)Glc. Summed up: as §1
Assay [6] deals with Fuc(a1-2)[Gal(a1-3)]Gal(b1-3)GlcNAc(b1-3)GalNAc. The method, boiled down:
as §1

The target of assay [7] is Fuc(a1-2)[Gal(a1-4)]Gal(b1-4)GlcNAc. The method, boiled down:
as §1

Assay [8] has as its target Fuc(a1-3)[Gal(b1-4)]GlcNAc(b1-2)Man. Summed up: as §1
For assay [9], the target named is Fuc(a1-3)[Gal(b1-4)]GlcNAc(b1-2)Man(a1-3)[Fuc(a1-3)[Gal(b1-4)]GlcNAc(b1-2)Man(a1-6)]Man(b1-4)GlcNAc(b1-4)GlcNAc. The method, boiled down: as §1
In assay [10] the target is Fuc(a1-3)[Gal(b1-4)]GlcNAc(b1-6)GalNAc. The method, boiled down: as §1
The target in assay [11] is Gal(a1-3)Gal(b1-3)GlcNAc(b1-2)Man. The method, boiled down:
as §1

For assay [12], the target named is Gal(a1-3)Gal(b1-4)GlcNAc(b1-6)GalNAc. The method, boiled down: as §1
The target in assay [13] is Gal(a1-3)[Gal(a1-4)]Gal(b1-4)GlcNAc. The method, boiled down:
as §1

In a further assay the target is Gal(a1-4)Gal(b1-4)GlcNAc. The method, boiled down:
as §1

Another assay concerns the target Gal(b1-2)Gal. The method, boiled down:
as §1

Another assay addresses Gal(b1-4)GlcNAc. Summed up:
as §1

The target in assay [14] is Gal(b1-4)GlcNAc(b1-3)Gal(b1-4)Glc. The method, boiled down:
as §1

For assay [15], the target named is Gal(b1-4)GlcNAc(b1-3)Gal(b1-4)GlcNAc(b1-2)Man(a1-3)[Gal(b1-4)GlcNAc(b1-3)Gal(b1-4)GlcNAc(b1-2)Man(a1-6)]Man(b1-4)GlcNAc(b1-4)GlcNAc. The method, boiled down: as §1
The target in another assay is GalNAc(b1-3)Gal. The method, boiled down: as §1

This excerpt belongs to a sample that is enriched for the strongest signals.

The source of these data is the supplement of paper PMC8728848.

B1: PX14375D-bvu-513-34-513 (Bacteroides vulgatus) (protein)
chain: TEDTFWKDETDFNLALTSCYTPLKNALNGGYYGTRGVMLRIARADEVDFRNDISDVYTVNRFTNSNTNSLTQGMFYQFYNALYRTNSIMQKLEEKKEQFSTDFQNSVKGECLFIRGFYLFQLAKEFKDAPLRLTASQSPSTFPLAKSSQADIWAQAKEDLKTAASLLPITNKIGKPTQGAAYAALGKIYVYEENWQEAINVLEPLTQNPYTYKLVEDFNWNFDDTHENNAESIFELLIEDVGGTDLWGDGENINSTQSNTRPKEYAAAEVGGWYEANPTQQIMDIFWKEKDKDGNFDYRARCSVAWDYEGCTYYQRPFREVFAQDKWKTYWILKYQNWKTQKDEPAPPKSFINERAIRYADVLLMLAEAYMNKGALDTSIGYINQIRRRANLNDYSGPITKEGVFEDLVHQRAIEFFVEGERFYDLRRWGLLEQTLKTCDDTRYKNYQTGKSDNINKFNYFPIPAKELDTNPLCTPSEGW
For B1, the “glycan array binding signal (z-score)” value is 0.373 in the assay with Fuc(a1-2)Gal; -0.892 with Fuc(a1-2)Gal(b1-3)GlcNAc; 1.56 in assay [1]; 0.425 in assay [2]; -0.35 in assay [3]; 2.03 in assay [4]. Besides, the “glycan array binding signal (z-score)” value with Fuc(a1-2)Gal(b1-4)GlcNAc is 0.501; in [5] it was 1.81; with Fuc(a1-2)Gal6S(b1-4)Glc it was -0.059; in assay [6], -0.366; in assay [7], -0.107; in assay [8], 2.96. The “glycan array binding signal (z-score)” value in assay [9] was -0.56; in assay [10], 0.851; in assay [11], -0.81; in assay [12] it was 0.081; in assay [13], 2.92; in the assay with Gal(a1-4)Gal(b1-4)GlcNAc it was 0.227. The “glycan array binding signal (z-score)” value in the assay with Gal(b1-2)Gal was -0.667; with Gal(b1-4)GlcNAc it was 0.126; in assay [14] it was -0.017; in assay [15], 1.87; with GalNAc(b1-3)Gal, -0.306.
